# This is part of a sample that, as a whole, favours compounds with a hit. Of some 79,000 tested, about 15% had one in any assay. Unmarked numbers belong to inactive results. Active and inactive are the calls of the source. No stated cut-off is given here; in the data, active means growth inhibition above about 70%; inactive means the rest.
# Columns and labels:
# [1] = NCI Yeast Anticancer Drug Screen. Data for the rad52 strain (AID 147);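 further: 0% = growth of vehicle-treated control cultures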; conditions: S. cerevisiae rad52 mutant growth inhibition, active compounds read high
# How it was run: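 Compounds are applied to a genetically defined yeast strain lacking normal DNA damage repair, and inhibition of growth is expressed relative to cultures given vehicle only.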
# [2] = NCI Yeast Anticancer Drug Screen. Data for the wt1 strain (AID 149);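 further: 0% = growth of vehicle-treated wt1 cultures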; conditions: S. cerevisiae wt1 strain (SPY 50644) growth inhibition, active compounds read high
# How it was run: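 Yeast wt1 strain exposed to compounds; growth inhibition measured relative to vehicle-treated controls.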
# [3] = NCI Yeast Anticancer Drug Screen. Data for the rad50EPP+ strain (AID 151);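 further: 0% = growth of vehicle-treated control cultures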; conditions: S. cerevisiae rad50 mutant strain, active compounds read high
# How it was run: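 Compounds were applied to the rad50EPP+ yeast strain, which bears a defined DNA repair alteration, and growth inhibition was determined relative to vehicle-treated cultures.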
# [4] = NCI Yeast Anticancer Drug Screen. Data for the mgt1 strain (AID 153); conditions: S. cerevisiae mgt1 mutant growth inhibition, active compounds read high
# How it was run: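 Strain: mgt1 yeast, one of a set carrying defined DNA damage repair or cell cycle control alterations. Compound-treated growth compared with vehicle.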
# [5] = NCI Yeast Anticancer Drug Screen. Data for the rad50 strain (AID 155);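 further: 0% = growth of vehicle-only cultures of the same strain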; conditions: S. cerevisiae rad50 strain growth inhibition, active compounds read high
# How it was run: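 Yeast carrying a defined DNA repair defect were exposed to test compounds, and growth was compared with vehicle-treated controls to give percent inhibition.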
# [6] = NCI Yeast Anticancer Drug Screen. Data for the mec2-1 strain (AID 157); conditions: S. cerevisiae mec2-1 strain, active compounds read high
# How it was run: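 Strain: mec2-1 (DNA repair/cell cycle alteration). Compound exposure, then growth measured; inhibition expressed relative to vehicle.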
# [7] = NCI Yeast Anticancer Drug Screen. Data for the rad14 strain (AID 159);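 further: 0% = growth of vehicle-treated control cultures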; conditions: S. cerevisiae rad14 strain growth inhibition, active compounds read high
# How it was run: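 Yeast cells carrying a defined DNA-repair defect were exposed to compounds, and growth inhibition was calculated relative to vehicle-treated control cultures.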
# [8] = NCI Yeast Anticancer Drug Screen. Data for the sgs1 mgt1 strain (AID 161);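 further: 0% = growth of cultures given vehicle only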; conditions: S. cerevisiae sgs1 mgt1 strain, active compounds read high
# How it was run: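 Mutant yeast exposed to compound; growth scored against vehicle-only wells.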
# [9] = NCI Yeast Anticancer Drug Screen. Data for the CLN2oe strain (AID 163);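 further: 0% = growth of vehicle-only control cultures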; conditions: S. cerevisiae CLN2oe strain, active compounds read high
# How it was run: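 Growth of a genetically modified yeast strain is measured after compound exposure and compared with cultures given vehicle alone.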
# [10] = NCI Yeast Anticancer Drug Screen. Data for the cln2 rad14 strain (AID 165);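 further: 0% = growth equal to vehicle treated cultures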; conditions: S. cerevisiae cln2 rad14 strain, active compounds read high
# How it was run: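 Compounds are applied to the cln2 rad14 yeast strain, and growth is then compared with that of vehicle-treated cultures to give inhibition.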
# [11] = NCI Yeast Anticancer Drug Screen. Data for the bub3 strain (AID 167); conditions: S. cerevisiae bub3 mutant strain, active compounds read high
# How it was run: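 Compounds were applied to a genetically altered yeast strain carrying a cell-cycle control defect. Growth inhibition was scored against vehicle-treated controls.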
# [12] = NCI Yeast Anticancer Drug Screen. Data for the wt2 strain (AID 169);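 further: 0% = growth of vehicle-treated yeast cultures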; conditions: S. cerevisiae wt2 strain growth inhibition, active compounds read high
# How it was run: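 This strain belongs to a panel of yeast strains with defined genetic alterations in DNA damage repair or cell cycle control. Compounds are applied, and growth inhibition is measured against vehicle-treated cultures.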
# [13] = NCI Yeast Anticancer Drug Screen. Data for the mlh1 strain (AID 171);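 further: 0% = growth of vehicle-treated control cultures of the same strain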; conditions: S. cerevisiae mlh1 strain growth inhibition, active compounds read high
# How it was run: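 Growth of the mutant yeast strain after compound exposure, expressed as inhibition relative to vehicle-only controls.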
# [14] = NCI Yeast Anticancer Drug Screen. Data for the sgs1 strain (AID 173);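 further: 0% = growth of vehicle-only control cultures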; conditions: S. cerevisiae sgs1 mutant, active compounds read high
# How it was run: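 Growth of a yeast strain bearing a defined genetic alteration is measured after compound treatment. Inhibition is expressed relative to vehicle-only controls.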
# [15] = NCI Yeast Anticancer Drug Screen. Data for the mlh1 rad18 strain (AID 175); conditions: S. cerevisiae mlh1 rad18 strain growth inhibition, active compounds read high
# How it was run: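 Read-out is yeast growth inhibition, calculated against vehicle-only controls. The compound was applied to a strain engineered with DNA damage repair alterations.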
# [16] = NCI Yeast Anticancer Drug Screen. Data for the rad18 strain (AID 177); conditions: S. cerevisiae rad18 mutant growth inhibition, active compounds read high
# How it was run: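 Growth of the mutant yeast strain after compound exposure, normalised to vehicle-only cultures.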
# [17] = at 5.0 µM (retest, dose inferred, filed as 0.5)
# [18] = at 50.0 µM (retest, dose inferred, filed as 5.0)
structure (smiles),measurement,setting,value
O=C(NCCCNCCN1C(=O)c2cccc3cc([N+](=O)[O-])cc(c23)C1=O)c1cc(-c2ccccc2)nc2ccccc12,growth inhibition,[1]; at 1.2 µM,-2%
same,growth inhibition,[1]; at 3.7 µM,2%
same,growth inhibition,[1]; at 11.0 µM,6%
same,growth inhibition,[1]; at 33.0 µM,38%
same,growth inhibition,[1]; at 100.0 µM,98% (active)
same,growth inhibition,[2]; at 1.2 µM,0%
same,growth inhibition,[2]; at 3.7 µM,-1%
same,growth inhibition,[2]; at 11.0 µM,-2%
same,growth inhibition,[2]; at 33.0 µM,-6%
same,growth inhibition,[2]; at 100.0 µM,96% (active)
same,growth inhibition,[3]; at 1.2 µM,0%
same,growth inhibition,[3]; at 3.7 µM,2%
same,growth inhibition,[3]; at 11.0 µM,8%
same,growth inhibition,[3]; at 33.0 µM,19%
same,growth inhibition,[3]; at 100.0 µM,57%
same,growth inhibition,[4]; at 1.2 µM,-1%
same,growth inhibition,[4]; at 3.7 µM,0%
same,growth inhibition,[4]; at 11.0 µM,-1%
same,growth inhibition,[4]; at 33.0 µM,8%
same,growth inhibition,[4]; at 100.0 µM,99% (active)
same,growth inhibition,[5]; at 1.2 µM,-2%
same,growth inhibition,[5]; at 3.7 µM,2%
same,growth inhibition,[5]; [17],-11%
same,growth inhibition,[5]; at 11.0 µM,8%
same,growth inhibition,[5]; at 33.0 µM,64%
same,growth inhibition,[5]; [18],98% (active)
same,growth inhibition,[5]; at 50.0 µM,94.3% (active)
same,growth inhibition,[5]; at 100.0 µM,99% (active)
same,growth inhibition,[6]; at 1.2 µM,0%
same,growth inhibition,[6]; at 3.7 µM,-1%
same,growth inhibition,[6]; [17],-1%
same,growth inhibition,[6]; at 11.0 µM,0%
same,growth inhibition,[6]; at 33.0 µM,5%
same,growth inhibition,[6]; [18],86% (active)
same,growth inhibition,[6]; at 50.0 µM,91% (active)
same,growth inhibition,[6]; at 100.0 µM,99% (active)
same,growth inhibition,[7]; at 1.2 µM,-1%
same,growth inhibition,[7]; at 3.7 µM,-1%
same,growth inhibition,[7]; at 11.0 µM,4%
same,growth inhibition,[7]; at 33.0 µM,21%
same,growth inhibition,[7]; at 100.0 µM,99% (active)
same,growth inhibition,[8]; [17],-2%
same,growth inhibition,[8]; [18],96% (active)
same,growth inhibition,[8]; at 50.0 µM,93.5% (active)
same,growth inhibition,[9]; at 1.2 µM,1%
same,growth inhibition,[9]; at 3.7 µM,3%
same,growth inhibition,[9]; at 11.0 µM,-4%
same,growth inhibition,[9]; at 33.0 µM,10%
same,growth inhibition,[9]; at 100.0 µM,98% (active)
same,growth inhibition,[10]; [17],33%
same,growth inhibition,[10]; [18],78% (active)
same,growth inhibition,[10]; at 50.0 µM,93.6% (active)
same,growth inhibition,[11]; at 1.2 µM,-4%
same,growth inhibition,[11]; at 3.7 µM,0%
same,growth inhibition,[11]; [17],-9%
same,growth inhibition,[11]; at 11.0 µM,2%
same,growth inhibition,[11]; at 33.0 µM,9%
same,growth inhibition,[11]; [18],97% (active)
same,growth inhibition,[11]; at 50.0 µM,93.3% (active)
same,growth inhibition,[11]; at 100.0 µM,98% (active)
same,growth inhibition,[12]; at 1.2 µM,-1%
same,growth inhibition,[12]; at 3.7 µM,-1%
same,growth inhibition,[12]; at 11.0 µM,-2%
same,growth inhibition,[12]; at 33.0 µM,-2%
same,growth inhibition,[12]; at 100.0 µM,99% (active)
same,growth inhibition,[13]; at 1.2 µM,-3%
same,growth inhibition,[13]; at 3.7 µM,1%
same,growth inhibition,[13]; at 11.0 µM,1%
same,growth inhibition,[13]; at 33.0 µM,9%
same,growth inhibition,[13]; at 100.0 µM,99% (active)
same,growth inhibition,[14]; at 1.2 µM,-1%
same,growth inhibition,[14]; at 3.7 µM,1%
same,growth inhibition,[14]; at 11.0 µM,2%
same,growth inhibition,[14]; at 33.0 µM,17%
same,growth inhibition,[14]; at 100.0 µM,98% (active)
same,growth inhibition,[15]; [17],-1%
same,growth inhibition,[15]; [18],97% (active)
same,growth inhibition,[15]; at 50.0 µM,97.6% (active)
same,growth inhibition,[16]; at 1.2 µM,-3%
same,growth inhibition,[16]; at 3.7 µM,-2%
same,growth inhibition,[16]; at 11.0 µM,-1%
same,growth inhibition,[16]; at 33.0 µM,10%
same,growth inhibition,[16]; at 100.0 µM,99% (active)

# — PubChem BioAssay (NCI)
